Assay results as given in PubChem BioAssay AID1347428 (National Center for Advancing Translational Sciences (NCATS), 2020).
Out of some 91,000 compounds screened, about 290 (0.32%) were called active. Inconclusive results (about 7%) are left out. Calls follow the shape of the dose curve; as a rule, active = well fitted inhibition curve with a large enough effect; inconclusive = small, poorly fitted or top-dose-only effect; inactive = no such curve, though single readings can be large or run the other way. The entries come from a sample that favours actives as a whole. Where a call stands in place of a potency, no number is given.

molecular target: Single-stranded DNA cytosine deaminase (Homo sapiens) (UniProt Q9GZX7); assay: Primary qHTS assay for inhibitors of Activation Induced Cytidine Deaminase (AID): AID signal; details: AID deamination FRET fluorescence, UDG-coupled, 4 h; series mostly up to 115 µM; also: nearly all actives have a fitted effect of over 25% in size
Sequence (Q9GZX7 whole entry, looked up): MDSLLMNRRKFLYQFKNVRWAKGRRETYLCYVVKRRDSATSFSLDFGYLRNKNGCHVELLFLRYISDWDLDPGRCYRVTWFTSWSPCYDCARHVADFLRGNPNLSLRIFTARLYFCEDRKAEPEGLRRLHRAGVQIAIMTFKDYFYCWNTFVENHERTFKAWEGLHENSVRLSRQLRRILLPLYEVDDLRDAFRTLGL
Source text: Assay Provider (PI) Patricia Gearhart Ph.D.
National Institute on Aging
National Institute of Health (NIH), Bethesda, MD
Assay Provider (PI) Rahul Kohli Ph.D.
Perelman School of Medicine
University of Pennsylvania, Philadelphia, PA
Activation-Induced Deaminase (AID) is a cytosine deaminase which converts cytosine into uracil within stretches of ssDNA. The presence of uracil in DNA initiates a cascade of mutagenic DNA repair to introduce point mutations and DNA double strand breaks. Specific targeting of AID to the immunoglobulin heavy chain loci (Igh) promotes mutagenesis in the antibody variable region for somatic hypermutation (SHM) or switch regions leading to class switch recombination (CSR). However, AID also plays a role in accumulating unnecessary mutations across the genome. Mis-targeting of AID results in the initiation of tumor development and leads to greater drug resistance among cancer cells when continually expressed. To identify an AID inhibitor, a small molecule library will be screened in collaboration with NCATS core facility at NIH. To confirm biological function, inhibitors will be examined in an in vitro murine B-cell activation assay and subsequent secondary validation screens. Top molecules will be further screened to identify inhibitory efficacy against a wild type primary splenocytes assay. Using these approaches, we hope to identify a small molecule with great efficacy and low toxicity for use as a molecular probe to further characterize AID's intricacies, or even as a therapeutic.
A FRET based analysis of cytosine deamination, was developed to identify potential inhibitors of AID catalytic activity. This screen has two signal output, Read 1 evaluates the AID inhibition response. The second readout (Read 2) evaluates UDG response and is uses as a counterscreen to exclude false positive inhibitors. Inhibition in AID and inactivity in the UDG signal is the desired outcome for this assay.
SEQUENCE No. (e.g., 1, 2, 3, etc.); […] (e.g., Cells, Incubation, Reagent, etc.); VALUE; DESCRIPTION
1a; Reagent; 3 uL; [4/3x] 1 uM AID/2.67 U/mL UDG
1b; Reagent; 3 uL; 2 U/mL UDG
1c; Reagent; 3 uL; 1 uM AID
2a; Compound; 46 nL; Follow-up plates (0.64 uM - 10 mM)
2b; Control; 46 nL; ATA ([…] - 10 mM)
3; Time; 10 min; incubation at room temperature
5; Time; 4 hr; incubation at room temperature
6; Reagent; 4 uL; [2x] 250 mM NaOH
7; Time; 15 sec; centrifuge at 1000 rpm
8; Time; 30 min; incubation at room temperature
9a; Detection; fluorescence (Read 1: AID); EnVision (PerkinElmer) plate reader, 540 excitation and 590 emission filters
9b; Detection; fluorescence (Read 2: UDG); EnVision (PerkinElmer) plate reader, 560 excitation and 665 emission filters
NOTES (numbers refer to sequence above)
1a; Reagents were dispensed in a medium-binding black solid-bottom Greiner plates (789176F) using a BioRptr liquid dispenser. Dispense 3 uL of [4/3x] 1 uM AID (provided by Kohli lab) and [4/3x] 2 U/mL UDG (NEB M0280L) into columns 1, 2, 5 to 48.
1b; Dispense 3 uL of [4/3x] 2 U/mL UDG into column 3.
1c; Dispense 3 uL of [4/3x] 1 uM AID into column 4.
2a; Compound (7-points [uM] (0.64; 3.2; 16; 80; 400; 2,000; 10,000; 20,000) double pin-transferred (Dip Factor = 2) using the Kalypsys (Wako USA) pintool equipped with a 1536 pinhead for a final concentration range of 7.32 nM - 114 uM. […]
9a; Fluorescence signal (column label AID) was read using the EnVision plate reader. […]
Potency is read from the fitted curve at half-maximal effect.

| SMILES | Potency |
| --- | --- |
| CC(=O)c1c(O)c(C)c(O)c(Cc2c(O)c3c(c(C(=O)/C=C/c4ccccc4)c2O)OC(C)(C)C=C3)c1O | 28.2 µM (active) |
| Cc1cccc2c(CCN)c[nH]c12 | inactive |
| O=C(O)CCS(=O)(=O)C(Cl)Cl | inactive |
| COC1CC(OC2CCC3(C=O)[C@H]4CCC5(C)C(C6=CC(=O)OC6)CCC5(O)[C@@H]4CCC3(O)C2)OC(C)C1O (stereo not given in full) | inactive |
| COc1cccc(CNCCc2ccccc2)c1 | inactive |
